High-throughput results as filed in PubChem BioAssay.
Pf Dd2 inh: Plasmodium falciparum Dd2 growth inhibition. 120,000 compounds, 4.3% hits. AID 1347417. Potency, µM (doses to about 28.9 µM), inactives show at the highest dose activity, negative = inhibition, most hits filed as inhibitors. P. falciparum Dd2 growth, SYBR Green, 72 h; active means well fitted inhibition curve with a large enough effect;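 further: plate controls were DMSO vehicle for no effect and reference drug for full effect; nearly all actives have a fitted effect of over 65% in size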
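Infected erythrocytes (Dd2, 0.3% parasitemia, 2.5% hematocrit final) are added to compound in RPMI-1640/Albumax II medium, grown 72 h at 37C in low oxygen, then lysed with saponin/Triton-X containing SYBR Green and read by fluorescence.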
Numbers without * were called inactive; i = inactive; [ ] = another dose, or the depositor's remark. This excerpt belongs to a sample that is enriched for hits. Potency means the concentration at half of the fitted maximal effect.

SMILES | Pf Dd2 inh
Cc1ccc(Cl)cc1N1CCN(C(=O)c2ccc(CS(=O)(=O)c3ccccc3C)o2)CC1 | -21%
CCOC(=O)c1c(C)oc2nc(C)nc(NCC3CCN(Cc4ccc(C)cc4)CC3)c12 | 7.1µM*
Cn1nccc1C(=O)N[C@@H]1CN(c2ncccn2)C[C@H]1CO | 2.5µM*
CN(c1ccccc1)c1ccc2nnc(-c3cc(C(=O)NCc4ccncc4)ccn3)n2n1 | -5%[44.1 µM]
CCOc1ccc(Br)cc1S(=O)(=O)Nc1cccc(-c2ccc(OC)nn2)c1 | 5%
O=C(NC1CCCCC1)N1CCC(c2noc(C3CC3)n2)C1 (stereo unspecified) | i[5.79 µM]
O=C(Cc1c[nH]c2ncc(-c3cccnc3)cc12)NCc1cccc(F)c1 | 6.3µM*
CC(C)C[C@@H]1N[C@H](C(=O)NCc2ccccc2Cl)Cc2c[nH]c3cccc1c23 | i
COc1cc(C2c3c(oc4ccccc4c3=O)C(=O)N2Cc2ccccc2Cl)ccc1O (stereo unspecified) | -26%
O=C(Nc1ccc2ncnc(N3CCCCC3)c2c1)c1ccccc1 | i
COc1ccc(CN(C)Cc2ccc(-c3ccccc3)cc2)cc1 | i
CCOc1ccc(CNCCCSc2nnnn2C)cc1OC | -13%[0.594 µM]
O=C(Cn1nc2n(c1=O)CCCC2)NCCc1ccc(Cl)cc1 | i
CN(Cc1ccccc1)C1(C(=O)NC2CCC(O)CC2)Cc2ccccc2C1 (stereo unspecified) | -23%
COc1ccc(Br)cc1[C@@H]1Nc2ccc(C(=O)O)cc2[C@@H]2C=CC[C@@H]21 | 8%
CCOc1ccc(C(=O)N2CCCN(c3cc(-c4ccc(Cl)cc4)[nH]n3)CC2)cc1OCC | 5µM*
O=C(Cn1ccn2nc(-c3ccc(F)cc3)c(CO)c2c1=O)Nc1ccccc1 | -9%
COc1ccc(CNC(=O)C2CCc3nc(N4CCN(C(C)=O)CC4)sc3C2)cc1 (stereo unspecified) | i
Cc1cccc(C(=O)N2CCCN(C(=O)C3CC3)C(c3ccccc3)CC(=O)NCC2)c1 (stereo unspecified) | i
COc1ccc(Cl)cc1C(=O)NC1CCN(C(=O)c2cc3c(=O)[nH]c(C)cn3n2)CC1 | 5µM*
Cc1cccc(-c2ccc3c(c2)C(=O)N2CC[C@H](NS(=O)(=O)c4cccs4)[C@H]2C(=O)N3)c1C | 10µM*
CCN1C(=O)COC[C@@H]1[C@H](O)c1ccc(NC(=O)COc2ccccc2)cc1 | -8%[44.1 µM]
O=C(CN1C(=O)NC(c2ccc(Cl)cc2)C2=C1COC2=O)Nc1ccc(Br)cc1F (stereo unspecified) | -23%
O=C(C1CN(c2ccccc2)C(=O)N1)N1CCCC1 (stereo unspecified) | 17%[44.1 µM]
Cc1ccc(Nc2nc3c(S(=O)(=O)c4ccccc4)nnn3c3ccsc23)c(C)c1 | 18%
SMILES | Pf Dd2 inh
CCNC(=O)N1CCCC1c1noc(CCC(=O)NC(C)C)n1 (stereo unspecified) | 36%
COCCN1CCC(CN(Cc2ccncc2)C(=O)c2cnccn2)CC1 | 0%
O=C(c1ccc(C(F)(F)F)cc1)N1CCC2(CN[S+](=O)([O-])c3ccccc3N2)C1 (stereo unspecified) | -10%
O=C(NCC1(COc2cccnc2)C[C@@H](O)[C@@H](O)C1)C1CC1 (stereo partly specified) | 7.9µM*
O=C(CCc1cccnc1)N1CC[C@@H](c2ccc3ccccc3c2)[C@H](O)C1 | -10%
CN(C)C[C@@H]1CN(Cc2ccncc2)C[C@H]1NC(=O)C1CCOCC1 | i
CN1C(=O)C(c2ccccc2)CC12CCN(Cc1ccc(F)cc1F)CC2 (stereo unspecified) | -19%
COc1ccc(-c2nc(C3CC(=O)N(c4ccc(F)cc4)C3)no2)cc1F (stereo unspecified) | 53%
Cc1ccc(-n2c(C3CCN(C(=O)c4cccc(F)c4)CC3)n[nH]c2=O)cc1 | -13%
O=C(Nc1ccc2c(N3CCCCC3)ncnc2c1)c1ccc(F)cc1 | 3.2µM*
COCc1ccc2c(c1)c(OC(C)(C)C(=O)NCC(F)(F)F)nn2Cc1ccccc1 | i
O=C1CCN(C(=O)C2CCN(C(=O)CCC3CCCC3)CC2)CCCCCCN1 | -9%
Cn1cnc(C(=O)N2CCC(N(Cc3ccccc3)C3CCOCC3)CC2)c1 | -7%
Cn1ccc2c(C(=O)NCC3CCC(=O)N3)nc(-c3ccccc3O)cc21 (stereo unspecified) | i
COc1ccc(-c2noc(-c3nc(Cc4cccc(F)c4)no3)n2)cc1OC | i
COc1ccccc1Nc1sc(C(=O)c2ccc(C)cc2C)c(N)c1S(=O)(=O)c1ccccc1 | -15%
OC1(c2csc(CN3CCN(c4ccccn4)CC3)n2)CCN(Cc2ccccc2)CC1 | 8.9µM*
CN(C)CCN(C)CC[C@H]1CN(C(=O)Cc2ccccc2)CC[C@H]1CC(=O)O | 0%[44.1 µM]
O=Cc1cccc(-c2ccc(F)cc2F)c1 | -11%[44.1 µM]
CCCc1ccc(S(=O)(=O)N2CCN(C3CCN(CCC(C)C)C3=O)CC2)cc1 (stereo unspecified) | 5.6µM*
Cc1ccc(C(=O)NC(C(=O)N2CCCC2)C2CCN(C(=O)c3ccccc3F)CC2)cc1 (stereo unspecified) | i
O=C1Nc2c(c(=O)[nH]c(=O)n2-c2ccc(F)cc2)C1(NS(=O)(=O)c1ccc(Cl)cc1)C(F)(F)F (stereo unspecified) | 37%
COc1ccccc1CC(=O)NC1CCN(C(=O)c2cc3c(=O)[nH]c(C)cn3n2)CC1 | i
CCc1nn(-c2ccc(OC)cc2)c(Oc2ccccc2F)c1CCC(=O)NC(C)C | 7.9µM*
CCOc1ccc(C(=O)Nc2ccc(S(=O)(=O)N(Cc3ccccc3)c3ccccc3)cc2)cc1 | 10µM*
SMILES | Pf Dd2 inh
CC(C)NC(=O)NCC1CCCN(Cc2ccc3c(c2)OCCO3)C1 (stereo unspecified) | -10%
COc1ccc(-c2noc([C@@H]3C[C@H](NS(=O)(=O)c4ccccc4)CN3C)n2)cc1 | i
COCCNC(=O)[C@H]1C[C@H](Oc2ccccc2)CN1C(=O)COc1ccc(F)cc1 | -13%
CC(C)c1noc(-c2cn(C3CCN(C(=O)c4cccc(N(C)C)c4)CC3)nn2)n1 | -4%
Cc1cnc(C)c(-c2cc(O)c3c(c2)CN(C(=O)C2CCOC2)CCO3)n1 (stereo unspecified) | -16%
COC(=O)C1=CN(CC(=O)Nc2ccc(C(C)C)cc2)S(=O)(=O)N=C1C | 122%
CC(C)[C@@H]1CN(C(=O)CCCS(N)(=O)=O)C[C@H]1C(=O)O | 5%
CCN(CC)Cc1nc(C2(O)CCN(Cc3ccc(C(F)(F)F)cc3)CC2)cs1 | 11µM*
O=C(Nc1ccc(C2(C(=O)NCc3ccc4c(c3)OCO4)CCCCC2)cc1)C1CC1 | 13µM*
CCCCc1nn(CC(=O)N2CCNC(=O)C2)c(=O)n1CCc1ccccc1 | -18%
O=C(N1CCCCC1)N1CCCC(c2nnc3n2CCNC3)C1 (stereo unspecified) | -3%
O=C1NC(=NC2CCCC2)C2(CCCN(Cc3ccccc3)C2)N1c1cccnc1 (stereo unspecified) | -13%
O=C(CC1CCCCC1)N1CCCC(c2noc(COc3ccccc3F)n2)C1 (stereo unspecified) | i
COCCNC(=O)C1(C)CN(Cc2ccccc2)Cc2ccc(Nc3ccccc3)nc21 (stereo unspecified) | 0%[44.1 µM]
COc1ccc(Cn2c(=O)c3ccccc3n3c(-c4cccc(OC)c4OC)nnc23)cc1 | i
Cc1ccccc1-c1nc(-c2c(C)noc2C)cc2cc(CO)oc12 | -30%[44.1 µM]
COc1ccc(C2Cn3cnc(C(=O)N4CCC(C(=O)Nc5ccc(F)cc5C)CC4)c3CO2)cc1 (stereo unspecified) | i
